We go through five compounds from PubChem BioAssay (EPA / NIEHS).

SMILES strings stand for the structures. Results filed as inconclusive are left out. Some structures have more than one record in an assay (separate samples or runs), and their calls can disagree. Calls of active or inactive are those of the source. How the source made its calls, unless noted: active means hit-call score of the fitted dose curve at least 0.9, where 1 is the maximum; inactive means score below 0.9.

Test [1] is described as follows: ATG_NFI_CIS: Attagene CIS-FACTORIAL HepG2 Assay for human Nuclear Factor I (NFI) (AID 2282989). To be noted: HepG2 cis-regulatory reporter, NFI response element transcription; actives raise or lower the signal. The gist of the method: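 Read-out: reporter mRNA via RT-PCR plus capillary electrophoresis with fluorescence detection. Transiently transfected HepG2 (endogenous TF activity on cis promoters), 24 h compound exposure; gain or loss of signal fitted against DMSO.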

In test [2] the target is Myc proto-oncogene protein (Homo sapiens) (UniProt P01106). Description: ATG_Myc_CIS: Attagene CIS-FACTORIAL HepG2 Assay for human Myelocytomatosis (Myc) Proto-Oncogene Transcription Factor (AID 2282990). To be noted: HepG2, Attagene cis-reporter transcription factor activity; actives raise or lower the signal. The gist of the method:
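Cells of the HepG2 human liver line bear multiple cis-driven reporter transcription units. Reporter mRNA after 24 h exposure is reverse-transcribed, amplified, labelled and resolved by capillary electrophoresis, with gain- or loss-of-signal fitting relative to DMSO.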

The nature of test [3]: ATG_NF_kB_CIS: Attagene CIS-FACTORIAL HepG2 Assay for human Nuclear Factor Kappa B (NF-kB) (AID 2282991). Conditions: HepG2 Attagene cis-factorial NF-kB reporter mRNA; actives raise or lower the signal. Summed up: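 Multiplexed cis-reporter assay in transiently transfected HepG2. 24 h treatment; RNA isolated, RT-PCR, labelled fragments resolved by CE. DMSO baseline.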
A short description of test [4]: ATG_NRF2_ARE_CIS: Attagene CIS-FACTORIAL HepG2 Assay for human Nuclear Factor Erythroid 2 Related Factor 2 (NFR2) response to Antioxidant Response Elements (ARE) (AID 2282992).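 On AC50: reporter mRNA level measured by RT-PCR and capillary electrophoresis fluorescence.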 To be noted: HepG2 Attagene ARE/NRF2 reporter, transcription factor activity; actives raise or lower the signal. The gist of the method: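 Multiplexed reporter mRNA profiling in HepG2 after a 24 h chemical exposure. Curves fitted in both directions relative to DMSO negative control.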

A short description of test [5]: ATG_Oct_MLP_CIS: Attagene CIS-FACTORIAL HepG2 Assay for human Octamer-Binding Transcription Factor (Oct) (AID 2282993). To be noted: HepG2 Attagene cis-factorial Oct reporter, mRNA; actives raise or lower the signal. The gist of the method: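 Read-out: reporter mRNA via RT-PCR plus capillary electrophoresis of 6-FAM-labelled fragments. Transiently transfected HepG2, 24 h exposure, endogenous TF activity on cis elements. Gain or loss of signal fitted relative to DMSO.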

Test [6] has as its target human Peroxisome Proliferator-activated Receptor alpha (PPARa), PPARA (gene 5465) (UniProt Q07869). Description: ATG_PPARa_TRANS: Attagene TRANS-FACTORIAL HepG2 Assay for human Peroxisome Proliferator-activated Receptor alpha (PPARa) (AID 2283001; active means hit-call score of the fitted dose curve at least 0.9, where 1 is the maximum). The gist of the method: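 Read-out is fluorescence of reporter cDNA fragments resolved by capillary electrophoresis after RT-PCR. Human HepG2 liver cells carried transfected PPARa-Gal4 chimera and GAL4-UAS reporter units, treated 24 h; activity scored as increase over DMSO.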

Test [7] has as its target human Peroxisome Proliferator-activated Receptor delta (PPARd), PPARD (gene 5467) (UniProt Q03181). Description: ATG_PPARd_TRANS: Attagene TRANS-FACTORIAL HepG2 Assay for human Peroxisome Proliferator-activated Receptor delta (PPARd) (AID 2283002; active means hit-call score of the fitted dose curve at least 0.9, where 1 is the maximum). Summed up:
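Cell-based TRANS reporter: HepG2, transient MRTU transfection, 24 h exposure. Readout = reporter mRNA (RT-PCR/CE, 6-FAM). Gain-of-signal fit vs DMSO control.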

For test [8], the target named is Peroxisome proliferator-activated receptor gamma (Homo sapiens) (UniProt P37231). Briefly: ATG_PPARg_TRANS: Attagene TRANS-FACTORIAL HepG2 Assay for human Peroxisome Proliferator-activated Receptor-gamma (PPARg) (AID 2283007; active means hit-call score of the fitted dose curve at least 0.9, where 1 is the maximum). The gist of the method: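 Human hepatoma HepG2, transient MRTU transfection, 24 h treatment. mRNA reporter signal by RT-PCR plus capillary electrophoresis, fluorescence detection; fitted for increase over DMSO negative control.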

The target in test [9] is Nuclear receptor subfamily 1 group I member 2 (Homo sapiens) (UniProt O75469). Briefly: ATG_PXR_TRANS: Attagene TRANS-FACTORIAL HepG2 Assay for human Pregnane X Receptor (PXR) (AID 2283008; active means hit-call score of the fitted dose curve at least 0.9, where 1 is the maximum). The gist of the method: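 Measures mRNA induction of a GAL4-UAS-driven reporter in human HepG2 cells transiently expressing PXR fused to Gal4, following 24 h treatment. DMSO served as negative control and baseline.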

The target in test [10] is Cellular tumor antigen p53 (Homo sapiens) (UniProt P04637). Briefly: ATG_p53_CIS: Attagene CIS-FACTORIAL HepG2 Assay for human p53 Transcription Factor (AID 2282994). To be noted: HepG2 p53 cis-element reporter, Attagene mRNA; actives raise or lower the signal. The gist of the method:
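Multiplexed reporter mRNA assay in human HepG2 liver cells; cis-regulated units report endogenous factor activity. Values come from bidirectional curve fitting against DMSO negative control after 24 h treatment.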

Test [11] deals with human RAR-related Orphan Receptor beta (RORb), RORB (gene 6096) (UniProt Q92753). Briefly: ATG_RORb_TRANS: Attagene TRANS-FACTORIAL HepG2 Assay for human RAR-related Orphan Receptor beta (RORb) (AID 2283010; active means hit-call score of the fitted dose curve at least 0.9, where 1 is the maximum). The gist of the method:
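Readout is reporter-gene mRNA induction, detected as fluorescence after RT-PCR and capillary electrophoresis, fitted for gain of signal against DMSO controls. Transiently transfected HepG2 liver cells carrying GAL4-UAS reporter constructs were treated for 24 hours.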

Test [12] in a line: BSK_3C_TissueFactor: BioMAP Diversity Plus: 3C Assay for Tissue Factor Biomarker Activity (AID 2282997). To be noted: BioMAP 3C HUVEC, tissue factor biomarker readout; actives raise or lower the signal. Summed up: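 Values derive from bidirectional curve fitting against DMSO of Tissue Factor ELISA signals, taken 24 h after dosing primary human umbilical vein endothelial cells.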

Test [13] can be described thus: BSK_3C_uPAR: BioMAP Diversity Plus: 3C Assay for Urokinase-type plasminogen activator receptor (uPAR) Biomarker Activity (AID 2282998). Conditions: BioMAP 3C HUVEC, uPAR biomarker ELISA; actives raise or lower the signal. Summed up: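 HUVEC primary cells; 24 h post-dose; uPAR by ELISA; gain or loss of signal fitted bidirectionally vs DMSO baseline.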
In general terms: In an ELISA, binding on a coated surface is turned into a signal by an enzyme label.

A short description of test [14]: BSK_3C_VCAM1: BioMAP Diversity Plus: 3C Assay for Vascular cell adhesion molecule 1 (VCAM1) Biomarker Activity (AID 2282999). To be noted: BioMAP 3C HUVEC, VCAM1 ELISA, cytokine-stimulated; actives raise or lower the signal. The gist of the method:
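Endothelial cells from human umbilical vein are treated with test chemical. At 24 h, VCAM-1 is measured by ELISA, and responses in either direction are fitted relative to DMSO.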

Test [15] in a line: BSK_4H_Eotaxin3: BioMAP Diversity Plus: 4H Assay for Eotaxin 3 Biomarker Activity (AID 2283000). Conditions: primary human endothelial cells (HUVEC); actives raise or lower the signal. Summed up:
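Endothelial primary cells (human umbilical vein) exposed to compound for 24 h. ELISA detection of Eotaxin-3.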

Read-out in test [16]: Intercellular Adhesion Molecule 1 (ICAM1), ICAM1 (gene 3383)
Briefly: BSK_3C_ICAM1: BioMAP Diversity Plus: 3C Assay for Intercellular Adhesion Molecule 1 (ICAM1) Biomarker Activity (AID 2283003). Conditions: primary human endothelial cells (HUVEC); actives raise or lower the signal. Summed up:
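ICAM-1 levels measured by ELISA after HUVEC cultures in the 3C system had been dosed for 24 h. Gain or loss of signal relative to DMSO was fitted in both directions.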

In test [17] the target is human Retinoic Acid Receptor beta (RARb), RARB (gene 5915) (UniProt P10826). Briefly: ATG_RARb_TRANS: Attagene TRANS-FACTORIAL HepG2 Assay for human Retinoic Acid Receptor beta (AID 2283004; active means hit-call score of the fitted dose curve at least 0.9, where 1 is the maximum). Summed up:
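HepG2, transient MRTU transfection, NR–Gal4 chimera, 24 h treatment; RT-PCR plus CE fluorescence detection of reporter mRNA; gain of signal vs DMSO.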

The nature of test [18]: BSK_3C_Proliferation: Cell Proliferation Assessment in the BioMAP Diversity Plus: 3C Assay (AID 2283006).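 On AC50: potency may reflect either rise or fall in cell number versus DMSO.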 Conditions: primary human endothelial cells (HUVEC). Summed up:
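Read-out is total protein by SRB absorbance at 560 nm, taken as a proxy for relative cell number. Primary human umbilical vein endothelium cultured below confluence was dosed for 48 h, TCA-fixed and SRB-stained; curves were fitted bidirectionally versus DMSO.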

Test [19] concerns the target human Retinoic Acid Receptor gamma (RARg), RARG (gene 5916) (UniProt P13631). Briefly: ATG_RARg_TRANS: Attagene TRANS-FACTORIAL HepG2 Assay for human Retinoic Acid Receptor gamma (RARg) (AID 2283009; active means hit-call score of the fitted dose curve at least 0.9, where 1 is the maximum). Summed up: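 Transient transfection of HepG2 with multi-reporter constructs, then 24 h chemical treatment. Total RNA isolated, reverse-transcribed, PCR-amplified, fluorescently labelled and resolved by capillary electrophoresis; activity scored as mRNA induction versus DMSO.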

Cellular tumor antigen p53 (Homo sapiens), sequence (P04637 whole entry, looked up): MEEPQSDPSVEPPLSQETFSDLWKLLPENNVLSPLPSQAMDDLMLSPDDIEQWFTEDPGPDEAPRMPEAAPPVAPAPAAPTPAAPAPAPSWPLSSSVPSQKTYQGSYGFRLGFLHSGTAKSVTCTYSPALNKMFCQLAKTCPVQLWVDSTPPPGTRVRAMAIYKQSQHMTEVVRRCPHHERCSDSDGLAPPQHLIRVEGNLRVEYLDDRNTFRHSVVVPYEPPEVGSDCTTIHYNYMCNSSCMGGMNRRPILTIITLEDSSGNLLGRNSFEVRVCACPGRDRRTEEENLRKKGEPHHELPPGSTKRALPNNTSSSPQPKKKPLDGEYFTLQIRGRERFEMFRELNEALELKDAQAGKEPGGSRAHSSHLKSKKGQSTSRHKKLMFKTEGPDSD
Nuclear receptor subfamily 1 group I member 2 (Homo sapiens), sequence (O75469 whole entry, looked up, the tested form may be a part): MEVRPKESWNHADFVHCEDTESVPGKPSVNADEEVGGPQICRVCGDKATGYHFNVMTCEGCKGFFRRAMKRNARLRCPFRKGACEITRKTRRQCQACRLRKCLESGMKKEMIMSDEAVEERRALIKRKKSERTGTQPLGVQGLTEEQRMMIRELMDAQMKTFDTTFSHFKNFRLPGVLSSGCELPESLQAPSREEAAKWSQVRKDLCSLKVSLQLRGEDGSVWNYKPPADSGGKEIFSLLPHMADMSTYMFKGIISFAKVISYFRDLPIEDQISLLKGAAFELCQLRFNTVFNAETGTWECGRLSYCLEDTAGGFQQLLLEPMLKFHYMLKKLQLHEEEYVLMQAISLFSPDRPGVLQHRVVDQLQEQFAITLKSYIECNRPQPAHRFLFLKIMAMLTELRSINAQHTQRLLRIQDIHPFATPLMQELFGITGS
human Peroxisome Proliferator-activated Receptor alpha (PPARa), PPARA (gene 5465), sequence (Q07869 whole entry, looked up, the tested form may be a part): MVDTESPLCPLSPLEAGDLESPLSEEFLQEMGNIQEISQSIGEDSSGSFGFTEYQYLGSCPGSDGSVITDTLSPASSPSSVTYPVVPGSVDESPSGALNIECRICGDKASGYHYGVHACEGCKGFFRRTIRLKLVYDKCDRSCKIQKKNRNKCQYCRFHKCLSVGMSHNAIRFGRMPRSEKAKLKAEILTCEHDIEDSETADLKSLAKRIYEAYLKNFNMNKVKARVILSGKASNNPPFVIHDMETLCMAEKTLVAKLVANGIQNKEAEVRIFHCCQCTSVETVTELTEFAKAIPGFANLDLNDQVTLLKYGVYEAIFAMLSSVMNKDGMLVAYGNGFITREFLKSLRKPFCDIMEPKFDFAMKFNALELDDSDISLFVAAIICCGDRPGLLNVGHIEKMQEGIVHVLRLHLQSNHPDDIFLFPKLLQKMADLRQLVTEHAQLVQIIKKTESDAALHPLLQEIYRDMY
Myc proto-oncogene protein (Homo sapiens), sequence (P01106 whole entry, looked up): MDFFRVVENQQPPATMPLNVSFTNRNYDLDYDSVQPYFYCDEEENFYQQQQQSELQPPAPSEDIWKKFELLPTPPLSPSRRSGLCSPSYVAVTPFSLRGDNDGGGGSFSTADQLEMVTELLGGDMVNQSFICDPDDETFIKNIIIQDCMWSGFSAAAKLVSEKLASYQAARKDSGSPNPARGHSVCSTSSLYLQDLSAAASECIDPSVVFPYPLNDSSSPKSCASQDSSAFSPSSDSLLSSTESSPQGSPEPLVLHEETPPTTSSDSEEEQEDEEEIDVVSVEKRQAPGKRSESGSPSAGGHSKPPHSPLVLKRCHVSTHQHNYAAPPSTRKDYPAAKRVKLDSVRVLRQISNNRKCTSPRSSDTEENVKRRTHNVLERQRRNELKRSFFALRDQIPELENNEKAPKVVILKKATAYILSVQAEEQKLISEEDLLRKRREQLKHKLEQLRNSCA
Peroxisome proliferator-activated receptor gamma (Homo sapiens), sequence (P37231 whole entry, looked up): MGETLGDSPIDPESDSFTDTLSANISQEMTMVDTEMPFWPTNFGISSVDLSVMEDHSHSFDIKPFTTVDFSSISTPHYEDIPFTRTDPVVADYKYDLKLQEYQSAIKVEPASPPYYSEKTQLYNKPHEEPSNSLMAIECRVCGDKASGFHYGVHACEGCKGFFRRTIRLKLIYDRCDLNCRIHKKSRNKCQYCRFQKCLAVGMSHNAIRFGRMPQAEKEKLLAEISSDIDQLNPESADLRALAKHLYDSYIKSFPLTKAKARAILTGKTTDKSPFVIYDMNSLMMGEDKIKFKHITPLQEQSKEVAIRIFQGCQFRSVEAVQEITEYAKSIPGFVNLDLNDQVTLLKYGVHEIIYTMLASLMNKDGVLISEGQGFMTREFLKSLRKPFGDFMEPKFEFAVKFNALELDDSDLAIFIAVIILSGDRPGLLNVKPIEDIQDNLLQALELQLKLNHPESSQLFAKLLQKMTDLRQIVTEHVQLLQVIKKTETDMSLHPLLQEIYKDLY
human Peroxisome Proliferator-activated Receptor delta (PPARd), PPARD (gene 5467), sequence (Q03181 whole entry, looked up): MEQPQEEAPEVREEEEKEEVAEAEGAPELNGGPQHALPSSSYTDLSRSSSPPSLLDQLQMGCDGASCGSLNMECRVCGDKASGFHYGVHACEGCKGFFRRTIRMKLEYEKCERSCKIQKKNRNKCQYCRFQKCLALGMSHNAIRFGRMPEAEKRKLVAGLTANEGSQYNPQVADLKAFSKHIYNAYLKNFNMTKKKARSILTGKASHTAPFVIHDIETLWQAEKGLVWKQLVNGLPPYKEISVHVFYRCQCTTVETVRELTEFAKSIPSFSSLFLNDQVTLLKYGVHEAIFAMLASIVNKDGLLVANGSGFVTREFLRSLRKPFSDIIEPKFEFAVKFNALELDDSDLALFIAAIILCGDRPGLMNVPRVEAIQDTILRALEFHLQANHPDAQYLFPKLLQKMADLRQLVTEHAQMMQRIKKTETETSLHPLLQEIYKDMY
human Retinoic Acid Receptor beta (RARb), RARB (gene 5915), sequence (P10826 whole entry, looked up, the tested form may be a part): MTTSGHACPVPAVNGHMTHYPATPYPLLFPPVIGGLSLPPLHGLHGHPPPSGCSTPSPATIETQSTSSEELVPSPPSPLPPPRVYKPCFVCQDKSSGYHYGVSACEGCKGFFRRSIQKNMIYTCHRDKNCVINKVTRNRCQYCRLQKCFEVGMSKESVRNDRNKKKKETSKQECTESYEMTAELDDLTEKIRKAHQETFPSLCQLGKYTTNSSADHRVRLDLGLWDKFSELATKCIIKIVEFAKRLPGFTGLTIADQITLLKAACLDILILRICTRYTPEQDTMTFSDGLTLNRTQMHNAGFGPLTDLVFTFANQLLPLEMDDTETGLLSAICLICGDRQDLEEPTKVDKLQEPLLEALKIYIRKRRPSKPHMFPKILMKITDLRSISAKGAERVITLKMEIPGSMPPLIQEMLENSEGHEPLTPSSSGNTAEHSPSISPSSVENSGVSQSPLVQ
human RAR-related Orphan Receptor beta (RORb), RORB (gene 6096), sequence (Q92753 whole entry, looked up, the tested form may be a part): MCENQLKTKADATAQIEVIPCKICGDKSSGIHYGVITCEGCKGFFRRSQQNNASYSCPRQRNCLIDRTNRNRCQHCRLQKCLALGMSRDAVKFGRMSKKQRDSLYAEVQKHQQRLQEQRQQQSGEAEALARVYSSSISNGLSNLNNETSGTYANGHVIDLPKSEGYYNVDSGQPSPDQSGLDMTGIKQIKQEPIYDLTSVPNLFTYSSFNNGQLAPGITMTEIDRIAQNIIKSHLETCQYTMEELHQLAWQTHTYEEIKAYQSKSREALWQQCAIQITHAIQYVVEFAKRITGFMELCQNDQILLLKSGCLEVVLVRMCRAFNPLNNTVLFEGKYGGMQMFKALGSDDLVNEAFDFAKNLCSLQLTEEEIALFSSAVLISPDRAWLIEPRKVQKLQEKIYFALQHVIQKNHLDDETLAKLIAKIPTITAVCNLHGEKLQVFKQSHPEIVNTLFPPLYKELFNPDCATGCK
human Retinoic Acid Receptor gamma (RARg), RARG (gene 5916), sequence (P13631 whole entry, looked up): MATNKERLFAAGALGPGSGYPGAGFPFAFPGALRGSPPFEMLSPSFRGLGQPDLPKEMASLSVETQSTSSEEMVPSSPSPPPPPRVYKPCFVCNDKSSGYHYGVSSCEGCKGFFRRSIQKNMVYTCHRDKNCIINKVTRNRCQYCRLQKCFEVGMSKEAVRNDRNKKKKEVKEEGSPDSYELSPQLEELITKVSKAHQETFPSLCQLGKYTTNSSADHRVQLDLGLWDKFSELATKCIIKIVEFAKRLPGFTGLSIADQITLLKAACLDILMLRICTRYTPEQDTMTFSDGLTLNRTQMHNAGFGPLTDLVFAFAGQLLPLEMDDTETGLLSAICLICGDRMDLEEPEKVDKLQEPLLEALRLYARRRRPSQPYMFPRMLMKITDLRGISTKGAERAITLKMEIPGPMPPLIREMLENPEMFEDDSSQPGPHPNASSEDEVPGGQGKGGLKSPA

With `CC(C)=CCCC(C)CC(=O)O` (stereo unspecified), the call in test [1], in test [2], in test [3], in test [4], in test [5] and in test [6] was inactive. In addition, the result in test [7], in test [8] and in [9] was inactive.

Consider `COc1ccc(N=Nc2cc(C)c(N=Nc3ccc(S(=O)(=O)O)cc3)cc2OC)cc1`, for which the AC50 in test [1] is 149 µM (active); in test [4], 25.7 µM (active); in [8], 25.4 µM (active). Also, the call in [2], in test [3], in test [10], in test [7], in test [9] and in test [11] was inactive.

`C=C(C)C1CC=C(C)C(=O)C1` (stereo unspecified): the compound was called inactive in [1], in test [2], in test [3], in test [4], in test [5] and in [6]. Also, the call in test [8] and in [9] was inactive.

As to `CC(CN=Cc1ccccc1O)N=Cc1ccccc1O` (stereo unspecified), the call in test [1], in test [2], in [10], in test [12], in test [13] and in [14] was inactive. Also, the result in [15], in test [6], in [16], in test [17] and in [18] was inactive. For the same compound, the AC50 is 63.6 µM (active) in test [3], 69.5 µM (active) in test [4], 3.97 µM (active) in test [18] and 72.2 µM (active) in [8].

In the case of `COc1ccc(CCN2CCC(Nc3nc4ccccc4n3Cc3ccc(F)cc3)CC2)cc1`, the compound was called inactive in test [1], in [2], in test [3], in test [10], in [12] and in test [14]. Moreover, the result in test [16], in test [17], in [9], in test [19] and in test [11] was inactive. For the same compound, the AC50 in test [4] is 1.99 µM (active); in test [13], 5 µM (active); in [15] it was 5 µM (active); in test [18], 6.51 µM (active).

In general, AC50 refers to the midpoint of the concentration-response curve, whichever way the signal moves.
